The nature of test [1]: Human pregnane X receptor (PXR) small molecule agonists, qHTS cell viability counter screen (AID 1346977). Note: nearly all actives have a fitted effect of over 50% in size. A digest of the protocol:
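Readout is CellTiter-Fluor fluorescence from PXR-Luc HepG2 cells. Plated cells rested 5hr, then were treated with compounds for 24hr at 37C and 5% CO2, with reagent present during the last hour.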

Test [2] can be described thus: Caspase-3/7 induction in HepG2 cells by small molecules, qHTS assay (AID 1346978). Note: nearly all actives have a fitted effect of over 15% in size. The procedure, abridged:
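Wild-type HepG2 cells (2,000/well) were settled 5 h at 37 C, 5% CO2, then exposed to compounds in DMSO for 17 h. Caspase-3/7 activity was read by luminescence 30 min after adding Caspase-Glo 3/7 reagent at room temperature.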

The nature of test [3]: Caspase-3/7 induction in CHO-K1 cells by small molecules, qHTS cell viability counter screen (AID 1346979). Note: nearly all actives have a fitted effect of over 35% in size. A digest of the protocol: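 To flag cytotoxic compounds, treated CHO-K1 wild-type cells were given CellTiter-Fluor at 16hr and read fluorescently after 1hr at 37C; the caspase-3/7 luminescence was measured in these same wells.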
The nature of test [4]: Caspase-3/7 induction in CHO-K1 cells by small molecules, qHTS assay (AID 1346980). Note: nearly all actives have a fitted effect of over 15% in size. A digest of the protocol:
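Wild-type cells were seeded at 1,500 per well and settled 5 hr at 37 C, 5% CO2, then exposed to DMSO-dissolved compounds for 17 hr. Caspase-Glo 3/7 reagent was added, and luminescence was read after 30min at room temperature.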

Test [5] can be described thus: Caspase-3/7 induction in HepG2 cells by small molecules, qHTS cell viability counter screen (AID 1346981). Note: series mostly up to about 92 µM; nearly all actives have a fitted effect of over 30% in size. A digest of the protocol:
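In this quantitative HTS counter screen, compounds delivered in DMSO were left on unmodified HepG2 cells for 16 hr at 37 C. Viability was then determined fluorometrically with CellTiter-Fluor, in parallel with caspase-3/7 induction in the same wells.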

Test [6] addresses Nuclear receptor subfamily 1 group I member 2 (Homo sapiens) (UniProt O75469). As to the kind of experiment: Human pregnane X receptor (PXR) small molecule agonists, qHTS assay (AID 1346982). Note: nearly all actives have a fitted effect of over 35% in size. Note: potency is the fitted concentration of half-maximal effect. The procedure, abridged: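 Reporter HepG2 cells expressing PXR-Luc are cultured in charcoal-stripped FBS (5%), treated with compounds for 24 hr at 37 C, and assayed by ONE-Glo luminescence after 30 min at room temperature.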

For test [7], the target named is Cytochrome P450 2D6 (Homo sapiens) (UniProt P10635). As to the kind of experiment: Cytochrome P450 Family 2 Subfamily D Member 6 (CYP2D6) small molecule antagonists: luciferase reporter qHTS assay (AID 1671196). Note: nearly all actives have a fitted effect of over 50% in size. Note: potency is the fitted concentration of half-maximal effect. A digest of the protocol:
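Test chemicals meet CYP2D6 plus proluciferin substrate (10 min, RT); NADPH regenerating solution then drives turnover for 1 h. Detection reagent halts the reaction; luminescence measured after 20 min.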

In test [8] the target is Cytochrome P450 2C19 (Homo sapiens) (UniProt P33261). The test is described as follows: Cytochrome P450 Family 2 Subfamily C Member 19 (CYP2C19) small molecule antagonists: luciferase reporter qHTS assay (AID 1671197). Note: nearly all actives have a fitted effect of over 65% in size. Note: potency is the fitted concentration of half-maximal effect. The procedure, abridged: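 Quantitative high-throughput screen of the Tox21 library using CYP2C19 with proluciferin substrate. Reaction: NADPH regeneration, 37C, 1 h, after 10 min compound preincubation at room temperature. Readout: luminescence.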
Chain of Cytochrome P450 2C19 (Homo sapiens) (P33261 whole entry, looked up): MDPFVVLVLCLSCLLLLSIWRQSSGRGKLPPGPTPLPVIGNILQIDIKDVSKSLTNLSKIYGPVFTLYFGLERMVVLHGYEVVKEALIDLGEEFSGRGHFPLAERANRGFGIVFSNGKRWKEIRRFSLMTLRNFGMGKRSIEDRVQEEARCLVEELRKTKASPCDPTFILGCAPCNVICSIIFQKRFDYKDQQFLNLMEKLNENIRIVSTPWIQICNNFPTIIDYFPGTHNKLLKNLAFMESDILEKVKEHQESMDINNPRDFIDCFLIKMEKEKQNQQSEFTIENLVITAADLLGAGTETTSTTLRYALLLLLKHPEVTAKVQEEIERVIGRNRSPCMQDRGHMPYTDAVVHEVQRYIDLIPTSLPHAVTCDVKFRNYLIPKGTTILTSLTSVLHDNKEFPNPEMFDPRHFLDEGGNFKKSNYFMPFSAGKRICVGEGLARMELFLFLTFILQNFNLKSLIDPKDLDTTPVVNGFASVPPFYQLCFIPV

Test [9] deals with Cytochrome P450 2C9 (Homo sapiens) (UniProt P11712). As to the kind of experiment: Cytochrome P450 Family 2 Subfamily C Member 9 (CYP2C9) small molecule antagonists: luciferase reporter qHTS assay (AID 1671198). Note: nearly all actives have a fitted effect of over 50% in size. Note: potency is the fitted concentration of half-maximal effect. The procedure, abridged: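 CYP2C9 activity was measured with a P450-Glo proluciferin substrate. Enzyme–substrate mix was held with compound for 10 min at room temperature, then NADPH regeneration solution was added for 1 h at 37C. Luciferin product was read as luminescence.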
Chain of Cytochrome P450 2C9 (Homo sapiens) (P11712 whole entry, looked up): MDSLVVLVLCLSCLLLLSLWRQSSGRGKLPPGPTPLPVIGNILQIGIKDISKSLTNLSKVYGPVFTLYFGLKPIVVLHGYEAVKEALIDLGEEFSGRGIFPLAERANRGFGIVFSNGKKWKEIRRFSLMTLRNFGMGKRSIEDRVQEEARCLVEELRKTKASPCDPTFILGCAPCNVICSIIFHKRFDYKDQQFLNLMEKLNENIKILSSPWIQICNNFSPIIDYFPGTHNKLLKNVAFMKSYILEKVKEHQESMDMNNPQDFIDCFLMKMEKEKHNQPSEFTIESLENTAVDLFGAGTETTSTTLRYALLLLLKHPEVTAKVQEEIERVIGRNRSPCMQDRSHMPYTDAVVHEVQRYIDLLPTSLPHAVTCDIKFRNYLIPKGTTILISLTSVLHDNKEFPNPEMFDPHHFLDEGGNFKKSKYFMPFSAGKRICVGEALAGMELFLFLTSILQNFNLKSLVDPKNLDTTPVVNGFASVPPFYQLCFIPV

Test [10] deals with Cytochrome P450 1A2 (Homo sapiens) (UniProt P05177). As to the kind of experiment: Cytochrome P450 Family 1 Subfamily A Member 2 (CYP1A2) small molecule antagonists: luciferase reporter qHTS assay (AID 1671199). Note: nearly all actives have a fitted effect of over 50% in size. Note: potency is the fitted concentration of half-maximal effect. A digest of the protocol: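 Steps: enzyme-substrate mix dispensed; test compounds and furafylline control pinned in; 10 min room temperature; NADPH regeneration solution added, 1 h; reaction stopped with luciferin detection reagent; luminescence read after 20 min.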
Chain of Cytochrome P450 1A2 (Homo sapiens) (P05177 whole entry, looked up): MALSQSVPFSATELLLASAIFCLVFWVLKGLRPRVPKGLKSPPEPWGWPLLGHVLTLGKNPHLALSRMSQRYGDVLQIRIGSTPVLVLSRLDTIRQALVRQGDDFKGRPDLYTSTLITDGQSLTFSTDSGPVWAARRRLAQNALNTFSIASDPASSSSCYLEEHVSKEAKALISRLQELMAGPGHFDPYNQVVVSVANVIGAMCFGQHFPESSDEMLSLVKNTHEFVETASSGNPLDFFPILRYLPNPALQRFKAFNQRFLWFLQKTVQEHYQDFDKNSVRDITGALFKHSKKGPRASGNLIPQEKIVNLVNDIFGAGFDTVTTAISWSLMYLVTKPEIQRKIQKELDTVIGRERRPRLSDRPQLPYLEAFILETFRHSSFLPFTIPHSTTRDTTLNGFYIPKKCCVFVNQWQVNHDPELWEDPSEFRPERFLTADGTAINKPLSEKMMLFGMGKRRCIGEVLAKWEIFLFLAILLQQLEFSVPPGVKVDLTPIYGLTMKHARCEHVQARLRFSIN

Test [11] concerns the target Voltage-gated inwardly rectifying potassium channel KCNH2 (Homo sapiens) (UniProt Q12809). The test is described as follows: Human Ether-a-go-go-Related Gene (hERG) channel small molecule antagonists: fluorescence cell-based qHTS assay (AID 1671200). The procedure, abridged: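 Measured: Tl+ flux via fluorescence (480/540 nm) in hERG-expressing U2OS cells after 1 h dye loading at room temperature.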

In test [12] the target is Thyrotropin-releasing hormone receptor (Homo sapiens) (UniProt P34981). As to the kind of experiment: qHTS assay to identify small molecule agonists of the thyrotropin-releasing hormone receptor (TRHR) signaling pathway (AID 1346891; calls by dose curve;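 note: HEK293 cells expressing TRHR with calcium dye readout; series mostly up to about 58 µM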). The procedure, abridged: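 In 1536-format, 1500 TRHR-Hek293 cells per well grew 18 h, took up calcium dye for 2 h at 37 °C, received compound, and were read kinetically; 15-point titrations, triplicates.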
Chain of Thyrotropin-releasing hormone receptor (Homo sapiens) (P34981 whole entry, looked up): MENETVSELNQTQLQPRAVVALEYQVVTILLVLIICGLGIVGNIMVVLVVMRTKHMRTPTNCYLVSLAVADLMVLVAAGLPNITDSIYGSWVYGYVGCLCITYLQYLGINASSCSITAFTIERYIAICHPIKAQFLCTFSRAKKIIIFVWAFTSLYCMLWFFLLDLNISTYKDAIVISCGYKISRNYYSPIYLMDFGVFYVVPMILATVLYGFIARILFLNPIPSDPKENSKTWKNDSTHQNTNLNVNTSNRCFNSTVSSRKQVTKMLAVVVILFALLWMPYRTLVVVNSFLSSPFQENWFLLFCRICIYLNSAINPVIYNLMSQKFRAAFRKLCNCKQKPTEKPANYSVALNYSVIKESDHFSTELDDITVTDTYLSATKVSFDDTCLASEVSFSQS

Test [13] addresses Cytochrome P450 3A4 (Homo sapiens) (UniProt P08684). The test is described as follows: Cytochrome P450 Family 3 Subfamily A Member 4 (CYP3A4) small molecule antagonists: luciferase reporter qHTS assay (AID 1671201). The procedure, abridged:
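Setup: enzyme-substrate mix, compound pin transfer, 10 min RT. Reaction: NADPH regeneration solution, 1 h RT. Readout: detection reagent stops turnover, luminescence measured after 20 min, expressed in relative luminescence units.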

In test [14] the target is Nuclear receptor subfamily 1 group I member 2 (Homo sapiens) (UniProt O75469). The test is described as follows: CYP3A4 induction through human pregnane X receptor (PXR) by small molecules, qHTS assay (AID 1346984). Note: nearly all actives have a fitted effect of over 40% in size. The procedure, abridged:
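Induction measured in HepG2-based DPX-2 cells co-expressing human PXR and a CYP3A4 promoter-driven luciferase. After a 24-hour compound exposure, cells received CYP3A4 luciferin substrate at 3uM final for 3 hours, and light output was then recorded.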

Test [15] has the same target. As to the kind of experiment: Human pregnane X receptor (PXR) activation by small molecules, qHTS assay (AID 1346985). Note: nearly all actives have a fitted effect of over 40% in size. The procedure, abridged: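 DPX-2 cells (HepG2 co-transfected with a PXR response element and a CYP3A4-promoter luciferase construct) were seeded at 2,000 per well, rested 5 hr at 37C, then exposed to DMSO-dissolved compounds for 24 hr. Activation was read as luciferase luminescence.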

Potency and outcome data for twelve compounds are collected here from PubChem BioAssay (Tox21).

SMILES strings stand for the structures. A number with no mark means an inactive call. Records with an inconclusive call do not appear. Active and inactive are the calls of the source. Unless noted, calls come from the whole dose curve; as a rule, active = well fitted curve in the direction sought with a large enough effect in the repeat runs; inconclusive = weak or mixed curves; inactive = no such curve, though single readings can be large; an effect the other way counts as inactive or inconclusive.

Chain of Voltage-gated inwardly rectifying potassium channel KCNH2 (Homo sapiens) (Q12809 whole entry, looked up): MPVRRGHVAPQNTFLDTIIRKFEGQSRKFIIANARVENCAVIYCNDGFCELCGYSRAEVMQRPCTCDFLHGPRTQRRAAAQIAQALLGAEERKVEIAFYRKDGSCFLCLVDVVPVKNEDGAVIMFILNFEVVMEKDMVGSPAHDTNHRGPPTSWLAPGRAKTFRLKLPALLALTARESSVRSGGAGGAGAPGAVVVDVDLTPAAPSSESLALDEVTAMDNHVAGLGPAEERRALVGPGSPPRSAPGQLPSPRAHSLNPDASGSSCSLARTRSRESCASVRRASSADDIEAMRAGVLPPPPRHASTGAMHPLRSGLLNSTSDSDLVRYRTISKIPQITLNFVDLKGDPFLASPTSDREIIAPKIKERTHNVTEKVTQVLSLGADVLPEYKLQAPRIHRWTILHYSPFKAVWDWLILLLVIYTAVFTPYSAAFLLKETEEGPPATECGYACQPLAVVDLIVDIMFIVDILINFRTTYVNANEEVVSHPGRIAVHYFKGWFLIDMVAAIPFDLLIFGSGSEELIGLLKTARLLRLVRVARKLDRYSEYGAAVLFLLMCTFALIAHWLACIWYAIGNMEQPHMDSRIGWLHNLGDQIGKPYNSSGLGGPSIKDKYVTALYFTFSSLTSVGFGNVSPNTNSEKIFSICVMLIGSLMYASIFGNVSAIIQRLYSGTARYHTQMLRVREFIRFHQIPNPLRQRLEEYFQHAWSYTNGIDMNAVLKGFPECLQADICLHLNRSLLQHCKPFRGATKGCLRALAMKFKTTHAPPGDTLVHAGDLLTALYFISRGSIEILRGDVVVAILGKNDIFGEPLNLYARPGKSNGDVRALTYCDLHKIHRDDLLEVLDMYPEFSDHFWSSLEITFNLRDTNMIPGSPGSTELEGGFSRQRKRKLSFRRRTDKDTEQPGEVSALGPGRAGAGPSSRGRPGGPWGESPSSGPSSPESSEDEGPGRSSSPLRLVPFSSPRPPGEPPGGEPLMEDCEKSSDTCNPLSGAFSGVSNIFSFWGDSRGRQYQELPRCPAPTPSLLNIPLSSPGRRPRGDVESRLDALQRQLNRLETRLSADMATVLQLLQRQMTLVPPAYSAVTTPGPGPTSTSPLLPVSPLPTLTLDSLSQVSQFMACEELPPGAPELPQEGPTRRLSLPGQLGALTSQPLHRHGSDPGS
Chain of Cytochrome P450 3A4 (Homo sapiens) (P08684 whole entry, looked up): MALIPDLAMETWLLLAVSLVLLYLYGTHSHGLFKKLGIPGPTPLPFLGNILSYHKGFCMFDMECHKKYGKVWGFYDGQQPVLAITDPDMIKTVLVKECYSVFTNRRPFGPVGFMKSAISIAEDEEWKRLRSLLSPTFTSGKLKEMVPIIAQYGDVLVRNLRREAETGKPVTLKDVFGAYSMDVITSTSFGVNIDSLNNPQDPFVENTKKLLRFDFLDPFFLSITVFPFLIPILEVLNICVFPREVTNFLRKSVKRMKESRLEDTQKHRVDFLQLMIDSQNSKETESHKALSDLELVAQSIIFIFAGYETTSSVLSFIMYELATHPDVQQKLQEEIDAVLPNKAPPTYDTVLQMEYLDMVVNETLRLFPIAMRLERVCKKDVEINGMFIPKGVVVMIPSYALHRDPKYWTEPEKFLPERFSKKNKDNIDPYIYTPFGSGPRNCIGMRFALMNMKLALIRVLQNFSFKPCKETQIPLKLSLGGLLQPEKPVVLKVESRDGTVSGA
Chain of Nuclear receptor subfamily 1 group I member 2 (Homo sapiens) (O75469 whole entry, looked up): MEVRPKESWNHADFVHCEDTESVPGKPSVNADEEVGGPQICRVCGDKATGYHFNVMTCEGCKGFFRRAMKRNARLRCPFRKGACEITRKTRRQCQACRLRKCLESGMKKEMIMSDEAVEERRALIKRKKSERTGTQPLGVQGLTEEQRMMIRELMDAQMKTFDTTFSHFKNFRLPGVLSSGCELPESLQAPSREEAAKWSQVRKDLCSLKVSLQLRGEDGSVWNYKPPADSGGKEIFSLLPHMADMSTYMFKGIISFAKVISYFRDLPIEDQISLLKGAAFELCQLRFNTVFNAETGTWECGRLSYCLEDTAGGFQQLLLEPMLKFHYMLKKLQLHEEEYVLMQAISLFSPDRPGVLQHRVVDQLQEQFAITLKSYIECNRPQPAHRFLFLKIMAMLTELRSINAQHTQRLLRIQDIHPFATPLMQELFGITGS
Chain of Cytochrome P450 2D6 (Homo sapiens) (P10635 whole entry, looked up): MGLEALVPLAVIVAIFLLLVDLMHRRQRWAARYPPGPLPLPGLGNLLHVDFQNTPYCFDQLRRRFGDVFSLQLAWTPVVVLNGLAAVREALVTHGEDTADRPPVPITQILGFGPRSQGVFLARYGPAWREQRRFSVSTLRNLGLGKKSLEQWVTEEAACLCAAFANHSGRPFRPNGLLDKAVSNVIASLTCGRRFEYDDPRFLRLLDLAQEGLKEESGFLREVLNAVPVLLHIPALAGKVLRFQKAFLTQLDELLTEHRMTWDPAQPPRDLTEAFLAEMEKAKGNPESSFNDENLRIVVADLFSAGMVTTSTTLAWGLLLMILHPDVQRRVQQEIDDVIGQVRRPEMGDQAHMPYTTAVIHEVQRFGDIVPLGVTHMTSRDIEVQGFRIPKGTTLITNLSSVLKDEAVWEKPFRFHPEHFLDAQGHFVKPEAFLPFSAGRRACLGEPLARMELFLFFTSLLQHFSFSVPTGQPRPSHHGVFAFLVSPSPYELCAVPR

As to `CCCCCCOC(=O)CC(CC(=O)OCCCCCC)(OC(=O)CCC)C(=O)OCCCCCC`, the Potency entry in test [1], in test [3], in [6], in [7], in test [10] and in test [11] was “inactive” in each case. The compound was classed as inactive in test [2], in test [4] and in [5]. Moreover, the results for the Potency in test [8] and in [9] were 39.9 µM (active) and 31.7 µM (active), respectively.
As to `Cc1ccc(N)cc1[N+](=O)[O-]`, the result in [12], in [2], in [4] and in [5] was inactive. The Potency result in test [1], in test [8] and in test [11] was “inactive” each time. Also, the Potency in test [9] is 35.8 µM (active); in test [10] it was 8.02 µM (active).
Regarding `O=Cc1ccccc1[N+](=O)[O-]`, the Potency entry in test [1], in [3], in [6], in [7], in test [11] and in test [13] was “inactive” each time. Moreover, the compound was classed as inactive in test [2], in test [4] and in test [5]. Besides, the Potency in [10] was 31.7 µM (active).
As for `COc1ccc(NC(C)=O)cc1`, the Potency entry in test [1], in test [8], in test [9], in test [11] and in test [13] was “inactive” throughout. The outcome in [2], in test [4] and in [5] was inactive. In addition, the Potency is 41 µM (active) in test [7] and 36.5 µM (active) in [10].
Take `O=C(O)C(O)[C@H](O)[C@@H](O)[C@H](O)[C@H](O)CO` (stereo partly drawn): the Potency result in test [1], in test [3], in [6], in [11] and in test [13] was “inactive” each time. Further, the result in [2] and in test [5] was inactive. The values for the Potency in test [7], in test [8] and in [10] were 64 µM (active), 40.4 µM (active) and 40.4 µM (active), respectively.
For `C=C(C)C(=O)NCCC[N+](C)(C)C`, the Potency entry in test [1], in test [3], in [6], in test [7], in [9] and in test [11] was “inactive” each time. For the same compound, the Potency entry in [13] was “inactive”. Further, the compound was classed as inactive in test [2], in test [4] and in test [5].
As for `COc1cc(C(=O)N2CCOCC2)cc(OC)c1OC`, the Potency entry in [1], in test [14], in test [15], in test [7], in [9] and in test [10] was “inactive” throughout. Also, in test [11], the Potency result was “inactive”. For the same compound, the compound was classed as inactive in [2], in test [4] and in [5].
Take `Cc1nc(-c2ccc(OCC(C)C)c(C#N)c2)sc1C(=O)O`: the Potency entry in test [1], in test [3], in test [7], in test [10], in test [11] and in test [13] was “inactive” throughout. For the same compound, the compound was called inactive in test [2], in test [4] and in [5]. Moreover, the Potency in test [6] is 0.106 µM (active); in test [9], 17.4 µM (active).
With `COc1cc(C)cc(O)c1`, the Potency result in [1], in test [6], in test [7], in test [8], in test [9] and in test [11] was “inactive” throughout. Also, in test [13], the Potency result was “inactive”. The compound was called inactive in test [2], in [4] and in [5]. For the same compound, the Potency in [10] is 35.6 µM (active).
As for `N[C@@H](CS)C(=O)O`, the Potency entry in [1], in test [6], in test [10], in test [11] and in test [13] was “inactive” in each case. Moreover, the result in test [2], in [4] and in test [5] was inactive.
For `Nc1cc(N)cc(C(=O)O)c1`, the Potency entry in test [1], in [10] and in test [13] was “inactive” each time. For the same compound, the call in test [2], in test [4] and in test [5] was inactive. Moreover, the figures for the Potency in test [6], in test [7] and in test [8] were 34.4 µM (active), 35.6 µM (active) and 79.6 µM (active), respectively.
Regarding `CCCCc1ccc(N)cc1`, the Potency result in test [1], in [3], in test [6] and in test [11] was “inactive” throughout. Besides, the result in test [2] and in test [5] was inactive. In addition, the Potency is 39.9 µM (active) in test [8], 44.8 µM (active) in [9] and 35.6 µM (active) in [10].
